Test results taken from PubChem BioAssay AID1159580 (chemical genetic matrix, 2015).
Where “and” joins values, the source holds several entries; their conditions need not be identical. Identical values can stand only once. About 2,000 (36%) of roughly 5,500 compounds were called active. Not shown: some 18% with an inconclusive outcome. Rule as the data show it: active = normalized growth mostly below about 0.91 (no sharp cut-off); inconclusive = no clear call, values can overlap the other calls; inactive = mostly above about 0.92. Some of the results follow.

Assay: chemical genetic growth profiling, strain panel (AID 1159580);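 also: tested at 20 µM; growth read once vehicle control cultures reached saturation at 30 °C; 1 = growth at the plate median or of vehicle wells; lower values mean less growth of the strain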
Settings: S. cerevisiae deletion strains, growth OD

Measured: normalized growth

Clc1ccc(COC(Cn2ccnc2)c2ccc(Cl)cc2Cl)cc1 (stereo not given)
active: locus YAL013W, strain DEP1, stronger effect = lower value 0.0557 | locus YAL021C, strain ccr4, stronger effect = lower value 0.0668 | locus YAL026C, strain drs2, stronger effect = lower value 0.0618 | locus YAL030W, strain snc1, stronger effect = lower value 0.0554 | locus YBL061C, strain skt5, stronger effect = lower value 0.0644 | locus YBR009C, strain hhf1, stronger effect = lower value 0.0597 | locus YBR021W, strain FUR4, stronger effect = lower value 0.086 | locus YBR023C, strain chs3, stronger effect = lower value 0.0622 | locus YBR171W, strain sec66, stronger effect = lower value 0.0758 | locus YBR229C, strain ROT2, stronger effect = lower value 0.0463 | locus YBR231C, strain swc5, stronger effect = lower value 0.0645 | locus YBR279W, strain paf1, stronger effect = lower value 0.0619 | locus YCL011C, strain gbp2, stronger effect = lower value 0.0566 | locus YCL016C, strain dcc1, stronger effect = lower value 0.0644 | locus YCL029C, strain bik1, stronger effect = lower value 0.06 | locus YCL061C, strain MRC1, stronger effect = lower value 0.0624 | locus YCL069W, strain vba3, stronger effect = lower value 0.0606 | locus YCR088W, strain abp1, stronger effect = lower value 0.0621 | locus YDL005C, strain med2, stronger effect = lower value 0.0718 | locus YDL035C, strain GPR1, stronger effect = lower value 0.0503 | locus YDL040C, strain nat1, stronger effect = lower value 0.0573 | locus YDL074C, strain BRE1, stronger effect = lower value 0.0774 | locus YDL101C, strain DUN1, stronger effect = lower value 0.055 | locus YDL134C, strain PPH21, stronger effect = lower value 0.0501 | locus YDL185W, strain tfp1, stronger effect = lower value 0.0607 | locus YDL192W, strain arf1, stronger effect = lower value 0.0606 | locus YDR001C, strain nth1, stronger effect = lower value 0.0586 | locus YDR069C, strain doa4, stronger effect = lower value 0.0605 | locus YDR101C, strain arx1, stronger effect = lower value 0.0571 | locus YDR137W, strain rgp1, stronger effect = lower value 0.093 | locus YDR150W, strain NUM1, stronger effect = lower value 0.055 | locus YDR159W, strain sac3, stronger effect = lower value 0.0898 | locus YDR162C, strain NBP2, stronger effect = lower value 0.0476 | locus YDR195W, strain ref2 0.131 | locus YDR297W, strain sur2, stronger effect = lower value 0.0541 | locus YDR318W, strain mcm21, stronger effect = lower value 0.061 | locus YDR334W, strain swr1, stronger effect = lower value 0.0622 | locus YDR335W, strain msn5, stronger effect = lower value 0.0604 | locus YDR388W, stronger effect = lower value 0.0583 | locus YDR392W, strain spt3, stronger effect = lower value 0.0764 | locus YDR502C, strain sam2, stronger effect = lower value 0.0603 | locus YEL003W, strain gim4, stronger effect = lower value 0.0531 | locus YEL037C, strain rad23, stronger effect = lower value 0.0573 | locus YEL061C, strain CIN8 (second series), stronger effect = lower value 0.0612 | locus YEL061C, strain CIN8, stronger effect = lower value 0.0491 | locus YER015W, strain faa2, stronger effect = lower value 0.0598 | locus YER016W, strain bim1, stronger effect = lower value 0.0634 | locus YER110C, stronger effect = lower value 0.0724 | locus YER111C, strain swi4, stronger effect = lower value 0.0738 | locus YER155C, strain BEM2 (second series), stronger effect = lower value 0.0963 | locus YER155C, strain BEM2, stronger effect = lower value 0.0618 | locus YER167W, strain BCK2, stronger effect = lower value 0.0498 | locus YFR010W, strain ubp6, stronger effect = lower value 0.0675 | locus YGL078C, strain dbp3, stronger effect = lower value 0.0728 | locus YGL086W, strain mad1, stronger effect = lower value 0.0553 | locus YGL167C, strain pmr1, stronger effect = lower value 0.0771 | locus YGL173C, strain kem1, stronger effect = lower value 0.0703 | locus YGL227W, strain vid30, stronger effect = lower value 0.0629 | locus YGL240W, strain doc1, stronger effect = lower value 0.089 | locus YGL248W, strain PDE1, stronger effect = lower value 0.046 | locus YGL253W, strain hxk2, stronger effect = lower value 0.0531 | locus YGR135W, strain pre9, stronger effect = lower value 0.0589 | locus YGR229C, strain SMI1, stronger effect = lower value 0.0609 | locus YGR252W, strain gcn5, stronger effect = lower value 0.114 | locus YHR013C, strain ard1, stronger effect = lower value 0.0983 | locus YHR027C, strain rpn1, stronger effect = lower value 0.0623 | locus YHR030C, strain SLT2, stronger effect = lower value 0.0501 and 0.104 | locus YHR079C, strain IRE1 (second series), stronger effect = lower value 0.058 | locus YHR079C, strain IRE1, stronger effect = lower value 0.114 | locus YHR094C, strain hxt1, stronger effect = lower value 0.0575 | locus YHR129C, strain ARP1, stronger effect = lower value 0.0576 | locus YHR142W, strain chs7, stronger effect = lower value 0.0716 | locus YHR200W, strain rpn10, stronger effect = lower value 0.0591 | locus YIL066C, strain RNR3, stronger effect = lower value 0.143 | locus YIL073C, strain SPO22, stronger effect = lower value 0.1 | locus YIL125W, strain kgd1, stronger effect = lower value 0.0707 | locus YIR030C, strain dcg1, stronger effect = lower value 0.0577 | locus YJL092W, strain hpr5, stronger effect = lower value 0.0592 | locus YJL095W, strain BCK1 (second series), stronger effect = lower value 0.0566 | locus YJL095W, strain BCK1, stronger effect = lower value 0.0581 and 0.1 | locus YJL115W, strain asf1, stronger effect = lower value 0.0714 | locus YJL129C, strain trk1, stronger effect = lower value 0.0943 | locus YJL134W, strain LCB3, stronger effect = lower value 0.048 | locus YJL154C, strain vps35, stronger effect = lower value 0.0599 | locus YJL164C, strain tpk1, stronger effect = lower value 0.0592 | locus YJL166W, strain qcr8, stronger effect = lower value 0.0601 | locus YJL168C, strain set2, stronger effect = lower value 0.0595 | locus YJL187C, strain SWE1 (second series), stronger effect = lower value 0.0469 | locus YJL187C, strain SWE1, stronger effect = lower value 0.058 | locus YJR043C, strain POL32, stronger effect = lower value 0.0638
